PubChem BioAssay (NCATS)
Results filed as inconclusive are left out. Values without a mark were called inactive. Calls come from the whole dose curve; as a rule, active = well fitted inhibition curve with a large enough effect; inconclusive = small, poorly fitted or top-dose-only effect; inactive = flat fitted curve, though single readings scatter. Where a SMILES comes first, the peptide text is derived from it.

molecular target: Calcium and integrin-binding protein 1 (Homo sapiens) (UniProt Q99828); experiment: Primary qHTS for Identification of Calcium Integrin Binding Protein 1 (CIB1) Competitor (AID 1508620); details: CIB1-GST / FITC-alphaIIb peptide fluorescence polarization; series mostly up to 57.7 µM; activity change, negative = inhibition: at the top concentration; note: top concentration of the series differs between compounds
In short: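 Fluorescence polarization competition: GST-tagged CIB1 (1 uM final) preincubated with compound 15 min at room temperature, then FITC-labelled alphaIIb peptide (100 nM final) added. After 15 min at room temperature, polarization read at Ex 480/Em 540.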
% is set by controls: 0 for no effect and ±100 for the full control effect.

Calcium and integrin-binding protein 1 (Homo sapiens), sequence (Q99828 whole entry, looked up): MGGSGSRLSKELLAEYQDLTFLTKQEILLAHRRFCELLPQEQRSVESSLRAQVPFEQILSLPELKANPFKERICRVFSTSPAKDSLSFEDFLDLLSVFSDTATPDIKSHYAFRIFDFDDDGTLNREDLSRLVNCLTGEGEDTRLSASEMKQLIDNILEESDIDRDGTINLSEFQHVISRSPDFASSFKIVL

| SMILES | activity change, negative = inhibition |
| --- | --- |
| COc1ccc(C(=O)NCc2cc(C(C)C)no2)cc1OC1CCN(C)CC1 | 1.88% [at 114 µM] |
| COC(=O)C[C@H]1C(C)(C)[C@H](OC(=O)C(C)C)C2CC3=C4CC(=O)O[C@@H](c5ccoc5)[C@]4(C)CCC3[C@@]1(C)C2=O (stereo partly drawn) | -6.34% |
| CC1(C)C=Cc2c(ccc3c2[N+]([O-])=C2C3(O)CC34NC(=O)C5(CCCN5C3=O)CC4C2(C)C)O1 (stereo not drawn) | 2.64% |
| NC1(c2ccc(NC(=O)c3ccnc(-c4cc(C(=O)O)ccn4)c3)cc2)CC1 | 1.43% [at 114 µM] |
| CC1(C)CC[C@]2(C(=O)O)CC[C@]3(C)C(=CCC4[C@@]5(C)C[C@@H](O)[C@H](O)[C@@](C)(CO)C5CC[C@]43C)C2C1 (stereo partly drawn) | -2.75% |
| C=C(C)[C@@H]1CC[C@]2(CO)CC[C@]3(C)[C@H](CC[C@@H]4[C@@]5(C)CC[C@H](O)C(C)(C)[C@@H]5CC[C@]43C)[C@@H]12 | 3.05% |
| CCN1CCN(C(=O)N[C@@H](C(=O)N[C@@H]2C(=O)N3[C@@H]2SC(C)(C)[C@@H]3C(=O)O)c2ccccc2)C(=O)C1=O | -0.584% [at 114 µM] |
| CC1(C(=O)O)CC[C@]2(C(=O)OC3OC(CO)C(O)C(O)C3O)CC[C@]3(C)C(=CCC4[C@@]5(C)CC[C@H](OC6OCC(O)C(O)C6OC6OC(CO)C(O)C(O)C6O)C(C)(C)C5CC[C@]43C)C2C1 (stereo partly drawn) | 4.19% [at 30.2 µM] |
| C/C=C/C=C/[C@@H]1O[C@](O)([C@H](CC)C(=O)NC/C=C/C=C(\C)[C@@H](OC)[C@@H](C)[C@@H]2O[C@H](/C=C/C=C/C=C(\C)C(=O)c3c(O)ccn(C)c3=O)[C@H](O)[C@@H]2O)[C@H](O)[C@H](O)C1(C)C | 2.98% [at 30.2 µM] |
| CC1=C2C3OC(=O)C(C)C3(O)CCC2(C)CCC1 (stereo not drawn) | 4.56% [at 114 µM] |
| NC(=O)C(O[C@@H]1O[C@H](CO[C@@H]2O[C@H](CO)[C@@H](O)[C@H](O)[C@H]2O)[C@@H](O)[C@H](O)[C@H]1O)c1ccccc1 (stereo partly drawn) | -7.42% |
| C=C1C[C@H](O)[C@@H](O)[C@@]2(C)C1[C@@H](O)[C@H]1OC(=O)C3[C@@H](C)[C@@H](O)[C@H](O)C2[C@]31C (stereo partly drawn) | 18.9% |
| CSCC[C@H](NC(=O)[C@H](CO)NC(=O)[C@H](CCC(=O)O)NC(C)=O)C(=O)N[C@H](C=O)CC(=O)O (Ac-ESMD-aldehyde) | -1.27% [at 30.2 µM] |
| CC(C)=CCC(O)[C@](C)(O)C1[C@H](O)C[C@@]2(C)C3CC=C4C(C[C@H](O)[C@@H](O[C@@H]5O[C@H](CO)[C@@H](O)[C@H](O)[C@H]5O)C4(C)C)[C@]3(C)C(=O)C[C@]12C (stereo partly drawn) | 1.1% [at 30.2 µM] |
| CC1CCC23COC(=O)C2=CC(O)CC3C1(C)CCc1ccoc1 (stereo not drawn) | -0.728% |
| CC(=O)O[C@@H](C[C@@H]1C=C(C)C(=O)O1)[C@H](C)[C@H]1CCC2[C@@]3(C)CC[C@H](O[C@@H]4O[C@H](CO)[C@@H](O)[C@H](O)[C@H]4O[C@@H]4O[C@@H](C)[C@H](O)[C@@H](O)[C@H]4O)C(C)(C)C3CC[C@@]2(C)[C@@]12COC(=O)C2 (stereo partly drawn) | 2.36% [at 30.2 µM] |
| C=C1C(=O)O[C@@H]2CC(C)=C([C@@H](C)CCCOC(C)=O)[C@@H](O)[C@H]12 | -7.47% |
| COc1cc(C(C)=O)ccc1O[C@@H]1O[C@H](CO)[C@@H](O)[C@H](O)[C@H]1O | 2.08% |
| COC(=O)C1=COC(O[C@@H]2O[C@H](CO)[C@@H](O)[C@H](O)[C@H]2O)[C@@H]2[C@@](C)(O)[C@@H](OC(=O)/C=C/c3ccccc3)C[C@]12O (stereo partly drawn) | -6.71% |
| O=C(/C=C/c1ccc(O)c(O)c1)O[C@H]1[C@H](OC2CCCCC2O)O[C@H](CO)[C@@H](O)[C@@H]1O (stereo partly drawn) | 1.94% |
| C=C1C(O)CC2C(C(=O)O)=COC(O[C@@H]3O[C@H](COC(=O)c4ccc(O)cc4)[C@@H](O)[C@H](O)[C@H]3O)C12 (stereo partly drawn) | -4.17% |
| COC(=O)c1c(CC=C(C)C)c(OC2OC(CO)C(O)C(O)C2O)c2ccccc2c1OC1OC(CO)C(O)C(O)C1O (stereo not drawn) | 2.62% [at 30.2 µM] |
| OCC1=C[C@@H](O)[C@@H]2C=CO[C@@H](O[C@@H]3O[C@H](CO)[C@@H](O)[C@H](O)[C@H]3O)[C@H]12 | 1.6% |
| C=CC(C)(O)CC/C=C(\C)C1CC=C(C)C(=O)O1 (stereo not drawn) | -0.496% [at 114 µM] |
| CC1=C(CO)C2(C)CCCC(C)(C)C2C(O)C1O (stereo not drawn) | 2.95% [at 114 µM] |
| Cn1nccc1-c1ccccc1Oc1ccc(S(=O)(=O)Nc2nccs2)cc1C#N | 0.289% [at 114 µM] |
| CSCC1OC(n2cnc3c(N)ncnc32)C(O)C1O (stereo not drawn) | -6.96% [at 114 µM] |
| O=C(/C=C/c1ccc(O)cc1)OC[C@H]1O[C@H](O[C@@]2(CO)O[C@@H](CO)[C@H](O)[C@H]2O)[C@H](O)[C@@H](O)[C@@H]1O | 3.83% |
